# VDR inhibitor – blocks the human vitamin D receptor. P11473. VDR-SRC2-3 peptide fluorescence polarization, 2 h. Potency, µM, actives largely listed as inhibitors. 0.93% of 400,000 active. AID 504847
#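 Compounds are added to VDR with labelled SRC2-3 coactivator peptide and held 2 h at room temperature. Inhibition of the VDR–peptide interaction is then read as a change in fluorescence polarization.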
# PLK1 PBD block – PLK1 (human) polo-box domain binding inhibition. Plk1 PBD binding of FITC phosphopeptide, fluorescence polarization. P53350. 2.8% of 360,000 active. Potency, µM, hits mostly inhibitors. AID 720504; note: series mostly up to about 57 µM; nearly all actives have a fitted effect of over 65% in size
# TDP1 block – inhibitors of human tyrosyl-DNA phosphodiesterase TDP1 | Q9NUW8 | recombinant TDP1, AlphaScreen DNA substrate cleavage | Potency, µM (top dose mostly 130 µM), most hits filed as inhibitors | 0.28% of 350,000 active | AID 485290; note: nearly all actives have a fitted effect of over 40% in size
# Target sequence (Q9NUW8 whole entry, looked up): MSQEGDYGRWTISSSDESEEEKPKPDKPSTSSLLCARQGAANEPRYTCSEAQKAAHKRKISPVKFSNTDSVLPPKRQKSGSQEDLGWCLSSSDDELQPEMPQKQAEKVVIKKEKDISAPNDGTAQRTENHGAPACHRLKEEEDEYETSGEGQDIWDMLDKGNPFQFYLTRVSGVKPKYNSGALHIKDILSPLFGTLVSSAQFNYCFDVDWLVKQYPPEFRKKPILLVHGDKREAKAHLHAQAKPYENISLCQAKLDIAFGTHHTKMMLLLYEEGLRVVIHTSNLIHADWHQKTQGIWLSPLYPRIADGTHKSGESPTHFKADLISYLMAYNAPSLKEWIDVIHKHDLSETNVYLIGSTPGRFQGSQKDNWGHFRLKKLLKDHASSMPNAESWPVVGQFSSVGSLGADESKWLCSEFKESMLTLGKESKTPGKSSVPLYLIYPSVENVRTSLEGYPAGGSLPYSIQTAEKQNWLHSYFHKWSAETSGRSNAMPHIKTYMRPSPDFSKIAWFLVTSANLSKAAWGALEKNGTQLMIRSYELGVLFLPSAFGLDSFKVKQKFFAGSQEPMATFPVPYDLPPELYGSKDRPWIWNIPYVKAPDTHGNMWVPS
#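 AlphaScreen read-out: signal falls as enzyme removes the 3' tyrosine-FITC from a 5'-biotinylated DNA oligo (15 nM, 5 min, RT). Enzyme was E. coli-made recombinant Tdp1 at 1 nM, exposed to compound for 15 min beforehand; beads 10 ug/ml, 10 min.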
# TDP1 cell CPT – DT40-hTDP1 cell growth loss with CPT | chicken DT40 Tdp1-/-;hTDP1 cells + 20 nM CPT, ATP luminescence, 48 h | Potency, µM (doses to about 46.2 µM), most hits filed as inhibitors | 12% of 420,000 active | AID 686979; note: nearly all actives have a fitted effect of over 55% in size
#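 Chicken DT40 Tdp1-/- cells complemented with human TDP1, 400 cells/well, exposed to compounds plus 20 nM camptothecin for at least 48 h at 37 C; viability read as ATP content by CellTiter-Glo luminescence.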
# KAT2A inh – blocks human GCN5L2 histone acetyltransferase; GCN5L2 HAT assay, ThioGlo1 CoA-SH fluorescence; Q92830; Potency, µM (doses to about 58.9 µM), most hits filed as inhibitors; 0.21% of 390,000 active; AID 504327
#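 Fluorescence readout, Ex340nm/Em540nm: ThioGlo1 (50uM final) reacts with free CoA thiol released as 20nM GCN5L2 acetylates H3(1-25) peptide (75uM) using acetyl-CoA (70uM). Compound and enzyme sat 15 min beforehand; 20 min room-temperature reaction.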
# DT40 TDP1 no CPT – qHTS for Inhibitors of human tyrosyl-DNA phosphodiesterase 1 (TDP1): qHTS in cells in absence of CPT. 15% of 420,000 active. Potency, µM (top dose mostly 46.2 µM), most hits filed as inhibitors. DT40 Tdp1-/- hTDP1 cells, no CPT, ATP luminescence, 48 h; note: nearly all actives have a fitted effect of over 55% in size
#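 Readout: luminescence from CellTiter-Glo after 30 min in the dark at RT. Cells: DT40 Tdp1-/- with stable hTDP1, 400/well. Exposure: compounds alone, ≥48 hr, 37 °C.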
# A number is an active result; 0 = inactive; ? = inconclusive; - = no result given; ! = a repeat was not active; [ ] = remark or other dose. Hits are enriched below; roughly 18% of the tested compounds scored in any of these assays. Calls come from the whole dose curve; as a rule, active = well fitted curve in the direction sought with a large enough effect; inconclusive = small, poorly fitted or top-dose-only effect, or another doubt; inactive = no such curve, though single readings can be large; an effect the other way counts as inactive or inconclusive.
SMILES,VDR inhibitor,PLK1 PBD block,TDP1 block,TDP1 cell CPT,KAT2A inh,DT40 TDP1 no CPT
CNc1c(NS(=O)(=O)c2ccc(C3CCCCC3)cc2)c(=O)oc2ccccc12,0,0,0,0,0,0
Cc1ccc(C)c(C(=O)C(C)OC(=O)CN2C(=O)NC3(CC(C)CC(C)(C)C3)C2=O)c1 (stereo not drawn),0,0,0,0,0,0
Cc1sc(NC(=O)CN(C(=O)c2ccccc2F)C2CCCC2)c(C(N)=O)c1C,0,0,0,?,0,16µM
Cc1cc(N2CCN(C(C(=O)NC3CCCC3)c3ccc(F)cc3)CC2)c2ccccc2n1 (stereo not drawn),-,0,-,18.4µM,-,?
COc1ccc(CNC(=O)Cc2c(C(=O)O)c(C)cn2C)cc1,0,-,0,0,0,0
Cc1cc(OCC(=O)Nc2cccnc2)c2c(C)cc(=O)oc2c1,0,0,0,0,0,0
CC(C)C[C@H]1CNC(=S)N1CC1CCCN1C[C@H](CC(C)C)N1C[C@H](Cc2ccccc2)N(CC2CCCCCC2)C1=S (stereo partly drawn),0,0,-,?,-,23.1µM
c1csc(CNc2ncnc3ccc(-c4ccoc4)cc23)c1,31.6µM!,-,0,?,0,0
CCOC(=O)NC1(NCC(C)C)Oc2ccccc2O1,0,0,?,?,0,0
CC(C)c1ccc(C(=O)NCCCN(C)C)cc1,0,0,0,0,0,0
COC(=O)C(NC(=O)c1ccc(C)cc1)(Nc1cccc(C)n1)C(F)(F)F (stereo not drawn),0,0,0,0,0,?
COc1ccc(CCN(C)CC(O)COc2c(C)ccc(C)c2C)cc1OC (stereo not drawn),0,0,-,?,0,?
CCSc1nc(-c2ccco2)ccc1C#N,0,?,0,23µM,0,?
O=C(NCc1cccnc1)/C(=C/c1ccc([N+](=O)[O-])cc1)NC(=O)c1ccccc1,0,0,0,0,0,0
Cc1ccc(C)c(N2CCN(C(=O)c3noc4c3CCCCC4)CC2)c1,0,-,0,?,0,?
C#CCN(C(=O)c1ccc(OC2CCN(Cc3ccccn3)CC2)cc1)C1CCCCC1,0,0,0,16µM,0,?
CCN(CC)S(=O)(=O)c1ccc(N/N=C(\C)c2cccnc2)nc1,0,0,-,0,0,0
COc1ccc(Cc2nnc(NC(=O)c3cccc(C)c3)s2)cc1,0,?,0,0,0,?
COC(=O)c1cncc(C)c1,0,0,0,0,0,0
O=C(N/C=N/OCc1ccc(Cl)cc1Cl)NOCc1c(Cl)cccc1Cl,0,0,0,20.6µM,-,23.1µM
O=C(COC(=O)c1cccc(C(=O)OCC(=O)NC2CC2)n1)NC1CC1,0,0,0,0,0,0
Nc1ncnc2c1ncn2[C@@H]1O[C@H](CNCc2ccccc2OCC(=O)N2CCCCC2)[C@@H](O)[C@H]1O,0,0,0,0,0,0
CCOC(=O)c1[nH]c2ccc(Br)cc2c1NC(=O)CCN1CCC(C(=O)OCC)CC1,0,0,0,20.6µM,0,16.4µM
CCc1ccc(NC(=O)CSC2=Nc3ccccc3C3=NC(CC(=O)NC4CCCCC4)C(=O)N23)cc1 (stereo not drawn),0,-,0,12µM,0,9.2µM
COc1cc(-c2nnn(Cc3ccccc3C)n2)cc(OC)c1OC,0,0,-,?,0,20.6µM
SMILES,VDR inhibitor,PLK1 PBD block,TDP1 block,TDP1 cell CPT,KAT2A inh,DT40 TDP1 no CPT
COc1ccc(-n2nnnc2/C=C/Nc2cc(C(F)(F)F)ccc2OC)cc1,0,0,0,?,0,?
COc1cc(Nc2ncc3c(n2)CCN(Cc2cc(Br)cs2)C3)cc(OC)c1,0,-,0,16.4µM,0,23.1µM
Cc1ccc2nc(-c3ccccn3)c(Nc3ccc(F)cc3)n2c1,0,-,0,2.06µM,0,2.31µM
CC1CC(C)(C)CC2(C1)NC(=O)N(CC(=O)N1CCN(S(=O)(=O)c3cccc(F)c3)CC1)C2=O (stereo not drawn),0,0,0,?,0,?
COc1cccc(NC(=O)C2CCC(CNS(=O)(=O)c3ccc4c(c3)CCCC(=O)N4)CC2)c1 (stereo not drawn),0,-,0,12µM,0,15µM
O=C(c1cc(COc2cccc(C(F)(F)F)c2)on1)N1CCCC1,-,0,-,?,-,?
COc1cccc(/C=C/c2nc(C#N)c(N3CCN(C)CC3)o2)c1,0,-,0,23µM,0,23µM
CS/C(Nc1cc(Cl)ccc1Cl)=C(/C#N)C(=O)c1ccco1,?,0,0,9.2µM,0,16.4µM
Nc1ncnc2c1nc(Sc1ccc(Cl)cc1)n2[C@H]1OC2COP(=O)(O)O[C@H]2[C@@H]1O (stereo partly drawn),-,-,-,0,-,0
CC1CCCC(NC(=O)CN2C(=O)NC(C)(c3cc(F)ccc3F)C2=O)C1C (stereo not drawn),0,0,0,0,0,0
Cc1cc(C)cc(N2C(=O)CN(Cc3ccccc3)C2=S)c1,0,24µM,-,0,0,0
CCOC(=O)C1CCN(c2cc3c(cc2NC(=O)c2ccccc2Br)n(C)c(=O)n3C)CC1,0,0,0,?,0,18µM
CCOC(=O)c1c(-c2ccc(-c3ccccc3)cc2)csc1NC(=O)c1cccc(N2C(=O)CCC2=O)c1,0,0,0,8.2µM,?,6.51µM
CCN(CC)C(=O)c1ccc(Oc2ccc([N+](=O)[O-])cc2Cl)cc1,0,0,0,?,0,16µM
Cn1nc(Oc2ncc(C(F)(F)F)cc2Cl)cc1C(F)(F)F,0,27µM,0,?,0,?
CC1CC(C)CN(c2oc(-c3ccco3)nc2C#N)C1 (stereo not drawn),0,0,0,18µM,0,21µM
Cc1nnc(SCc2nc3scc(-c4ccccc4)c3c(=O)[nH]2)s1,0,0,0,0,0,0
COc1ccc(-c2cc(C(=O)Nc3cccc(S(=O)(=O)NCc4ccco4)c3)c3ccccc3n2)cc1OC,0,0,0,10µM,0,6.5µM
COc1cccc(C(=O)Nc2c[nH]c(=O)[nH]c2=O)c1,0,0,0,0,0,0
CCOC(=O)Cc1ccc(Nc2nc(NCCOC)nc3ccsc23)cc1,-,0,-,13µM,-,15µM
COC(=O)c1ccc(C(=O)OC)c(NC(=O)CN2CCC(C)CC2)c1,0,0,0,0,0,?
O=C(NCc1ccc(F)cc1)c1cc(C2CCCCN2S(=O)(=O)c2ccc(F)cc2F)on1 (stereo not drawn),-,0,-,23.1µM,-,?
CCCCCCCCN1C(=O)[C@H](CC(=O)NCCC(C)C)C[C@@]2(C(=O)OC)CCCCC=C12,-,0,-,?,-,16µM
Fc1cccc(Cl)c1Cn1nnc2c(NCc3ccncc3)ncnc21,0,0,0,23.1µM,0,?
O=C(N/N=C/c1cccnc1)/C(=C\c1cccs1)NC(=O)c1ccccc1,0,0,0,0,0,0
Cc1cc(C)c2c(CN3CCN(C/C=C/c4ccccc4)CC3)cc(=O)oc2c1,0,0,0,29µM,0,?
Cc1cc(C(=O)CSc2nc(N)cc(=O)[nH]2)c(C)n1CCc1ccc(F)cc1,0,0,0,18.4µM,0,11.6µM
O=C1CCc2cc(S(=O)(=O)NC(C(=O)Nc3ccc(F)cc3)c3ccccc3)ccc2N1 (stereo not drawn),0,-,0,?,0,0

# Assay outcomes deposited in PubChem BioAssay by National Center for Advancing Translational Sciences (NCATS).
